Laboratory results from PubChem BioAssay.
The source made the active and inactive calls.

Columns and labels:
Albumin (Bos taurus) = Albumin (Bos taurus) (UniProt P02769); assay: bovine serum albumin binders on microarray, profiling panel, artefact control for SMM control protein annotation, biochemical, small-molecule microarray, Alexa647 label, 635/667 nm fluorescence (AID 1118); settings: BSA-A647 binding, fluorescence 635 nm, higher = more signal;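 further: score merges 667 nm emission intensity and signal-to-noise per printed compound spot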
Albumin (Bos taurus), sequence (P02769 whole entry, looked up): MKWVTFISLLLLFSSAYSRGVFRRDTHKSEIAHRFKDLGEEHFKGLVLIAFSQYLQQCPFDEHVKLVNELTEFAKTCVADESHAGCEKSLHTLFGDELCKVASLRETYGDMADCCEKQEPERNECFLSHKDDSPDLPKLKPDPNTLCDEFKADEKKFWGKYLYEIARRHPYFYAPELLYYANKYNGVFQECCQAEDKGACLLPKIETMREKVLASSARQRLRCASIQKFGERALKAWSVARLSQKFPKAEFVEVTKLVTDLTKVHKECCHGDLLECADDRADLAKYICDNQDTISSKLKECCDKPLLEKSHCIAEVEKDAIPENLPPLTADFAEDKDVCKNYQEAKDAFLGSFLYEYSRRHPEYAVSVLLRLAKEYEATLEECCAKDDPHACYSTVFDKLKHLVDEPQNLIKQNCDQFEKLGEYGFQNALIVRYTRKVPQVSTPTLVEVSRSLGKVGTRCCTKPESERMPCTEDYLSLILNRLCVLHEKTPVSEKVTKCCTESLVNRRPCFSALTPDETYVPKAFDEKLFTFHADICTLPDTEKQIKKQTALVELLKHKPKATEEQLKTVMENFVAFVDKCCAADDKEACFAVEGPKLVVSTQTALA

[1] = small-molecule microarray binders of probe aXIP, primary screen, biochemical, NeuroSMM set, 635/667 nm fluorescence (AID 1119); settings: higher = more signal, called active from +8 up or from −8 down;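 further: probe is the protein aXip251-270 applied at 1 µg/mL to compound-printed slides; binding of probe to printed compounds measured as 667 nm fluorescence plus signal to noise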
[2] = small-molecule binders of probe aNOTCH3, primary screen, biochemical, small-molecule microarray, 635/667 nm fluorescence (AID 1120); settings: higher = more signal;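 further: probe is a biotin-tagged antibody raised against NOTCH3 rather than NOTCH3 protein; score merges spot fluorescence near 667 nm with spot signal to noise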
[3] = small-molecule binders of probe aNOTCH2, primary screen, biochemical, small-molecule microarray, 635/667 nm fluorescence (AID 1121); settings: higher = more signal;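 further: score merges feature fluorescence read at 667 nm with its signal to noise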
[4] = molecular target: Carbonic anhydrase 2 (Homo sapiens) (UniProt P00918); assay: CAII small-molecule binders, profiling panel, biochemical, small-molecule microarray, Alexa647-labelled CAII (AID 1122); settings: CAII-A647 binding fluorescence, higher = more signal
[5] = COS7 lysate on small-molecule microarray, probe aHis, 635 nm (AID 1123); settings: COS7 cell lysate, fluorescence, higher = more signal;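 further: z-score combines 667nm fluorescence intensity with signal-to-noise per printed compound spot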
[6] = compound binding in COS7 lysate, probe aLAP1, primary screen, cell lysate, small-molecule microarray (AID 1124); settings: probe aLAP1, fluorescence, higher = more signal;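 further: lysate comes from COS7 cells expressing LAP1 and is applied at 0.3 µg/mL; score merges spot fluorescence near 667 nm with signal-to-noise over triplicate slides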
Sam68 (KHDRBS1) = assay: Sam68 small-molecule binders, primary screen, biochemical, small-molecule microarray, 635 nm fluorescence (AID 1125); settings: small-molecule microarray binding, higher = more signal;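 further: score merges 667 nm channel intensity with signal to noise over triplicate slides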
[7] = tested on: Chordin-like protein 2 (CHRDL2); assay: CHRDL2 small-molecule binders, primary screen, biochemical, small-molecule microarray, 635 nm fluorescence (AID 1126); settings: small-molecule microarray binding, fluorescence 635 nm; higher = more signal;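 further: printed compound slides probed with Chrdl2 protein at 4 µg/mL for 1 h at 4 C; score merges 667 nm emission intensity with signal to noise over three replicate slides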
[8] = molecular target: Concanavalin-A (Canavalia ensiformis) (UniProt P02866); assay: ConA small-molecule binders, primary screen, artefact control for SMM control protein annotation, biochemical, small-molecule microarray, Alexa647 label, 635 nm (AID 1127); settings: ConA-A647 binding fluorescence, higher = more signal;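 further: z combines 667 nm emission intensity with signal-to-noise across three replicate slides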
Concanavalin-A (Canavalia ensiformis), sequence (P02866 whole entry, looked up): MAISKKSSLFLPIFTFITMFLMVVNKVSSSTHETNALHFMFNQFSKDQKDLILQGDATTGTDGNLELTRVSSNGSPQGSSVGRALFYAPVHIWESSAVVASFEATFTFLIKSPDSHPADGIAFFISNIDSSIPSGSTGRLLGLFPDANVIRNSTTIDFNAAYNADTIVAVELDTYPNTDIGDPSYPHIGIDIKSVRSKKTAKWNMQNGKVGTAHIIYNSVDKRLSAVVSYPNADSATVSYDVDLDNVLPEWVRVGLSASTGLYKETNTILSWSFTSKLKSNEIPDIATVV

[9] = anti-His antibody binders, primary screen, artefact control for SMM control protein annotation, biochemical, small-molecule microarray, 635 nm fluorescence (AID 1128); settings: anti-His Alexa647 antibody binding, higher = more signal;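 further: score merges feature fluorescence with signal-to-noise for each printed compound spot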
[10] = tested on: Human papillomavirus type 1a E7 protein (residues 1-88); assay: HPV1a E7 small-molecule binders, primary screen, biochemical, small-molecule microarray, residues 1-88, 635 nm (AID 1129); settings: small-molecule microarray binding, fluorescence 635 nm; higher = more signal
[11] = molecular target: Focal adhesion kinase 1 (Homo sapiens) (UniProt Q05397); assay: small-molecule microarray binders of FAK, primary screen, biochemical, 635/667 nm fluorescence, BSA, DTT (AID 1130); settings: PTK2 binding, 635 nm fluorescence, higher = more signal;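 further: composite of spot emission at 667 nm and signal to noise over triplicate slides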
Focal adhesion kinase 1 (Homo sapiens), sequence (Q05397 whole entry, looked up): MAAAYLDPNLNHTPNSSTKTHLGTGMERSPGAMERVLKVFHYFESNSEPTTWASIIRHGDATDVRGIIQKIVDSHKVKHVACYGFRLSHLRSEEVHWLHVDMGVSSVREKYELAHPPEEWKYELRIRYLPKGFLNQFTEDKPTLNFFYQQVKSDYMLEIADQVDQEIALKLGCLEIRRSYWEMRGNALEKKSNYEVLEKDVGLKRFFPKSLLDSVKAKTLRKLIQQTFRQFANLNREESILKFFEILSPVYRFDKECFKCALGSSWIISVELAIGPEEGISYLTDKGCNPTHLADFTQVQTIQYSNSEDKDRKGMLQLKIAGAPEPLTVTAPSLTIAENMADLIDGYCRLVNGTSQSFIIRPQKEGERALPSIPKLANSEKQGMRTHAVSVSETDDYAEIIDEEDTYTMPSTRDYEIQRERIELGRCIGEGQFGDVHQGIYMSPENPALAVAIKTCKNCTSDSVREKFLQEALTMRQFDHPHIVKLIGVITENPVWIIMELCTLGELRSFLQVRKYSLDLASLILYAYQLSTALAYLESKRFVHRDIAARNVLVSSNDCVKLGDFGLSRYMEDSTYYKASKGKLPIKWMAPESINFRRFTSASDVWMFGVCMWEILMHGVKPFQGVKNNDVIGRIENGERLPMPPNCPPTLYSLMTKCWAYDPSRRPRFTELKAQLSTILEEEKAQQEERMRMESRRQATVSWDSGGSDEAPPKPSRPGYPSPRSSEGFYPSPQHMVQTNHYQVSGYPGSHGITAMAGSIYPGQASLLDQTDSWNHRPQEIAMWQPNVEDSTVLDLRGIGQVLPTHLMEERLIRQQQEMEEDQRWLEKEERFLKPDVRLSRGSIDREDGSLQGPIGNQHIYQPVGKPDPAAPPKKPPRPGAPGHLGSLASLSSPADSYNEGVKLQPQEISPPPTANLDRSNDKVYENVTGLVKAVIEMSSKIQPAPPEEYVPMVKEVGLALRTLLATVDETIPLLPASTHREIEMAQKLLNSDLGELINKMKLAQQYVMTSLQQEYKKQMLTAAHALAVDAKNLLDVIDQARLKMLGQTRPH

[12] = tested on: Fibrinogen (Alexa647-labelled); assay: fibrinogen binders on compound microarrays, profiling panel, artefact control for SMM control-protein annotation, biochemical, small-molecule microarray, 635/667 nm fluorescence (AID 1131); settings: fibrinogen-A647 binding fluorescence, higher = more signal;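 further: z-score merges 667 nm fluorescence with per-spot signal-to-noise over triplicate slides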
[13] = molecular target: Follistatin (Homo sapiens) (UniProt P19883); assay: follistatin binders on small-molecule microarrays, primary screen, biochemical, small-molecule microarray, 635/667 nm fluorescence (AID 1132); settings: FST binding, 635 nm fluorescence, higher = more signal
Follistatin (Homo sapiens), sequence (P19883 whole entry, looked up): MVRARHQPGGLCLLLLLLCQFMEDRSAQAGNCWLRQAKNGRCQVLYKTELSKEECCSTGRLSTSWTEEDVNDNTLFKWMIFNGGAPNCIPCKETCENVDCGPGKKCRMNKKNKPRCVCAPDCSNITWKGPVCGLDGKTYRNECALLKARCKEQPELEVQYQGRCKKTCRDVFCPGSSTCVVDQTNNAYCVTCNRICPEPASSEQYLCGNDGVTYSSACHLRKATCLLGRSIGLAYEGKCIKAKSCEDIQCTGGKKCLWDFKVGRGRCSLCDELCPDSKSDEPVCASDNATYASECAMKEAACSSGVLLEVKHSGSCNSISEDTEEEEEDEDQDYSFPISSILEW

[14] = molecular target: Fibroblast growth factor 2 (Homo sapiens) (UniProt P09038); assay: FGF2 binders on small-molecule microarrays, primary screen, biochemical, small-molecule microarray, 635/667 nm fluorescence (AID 1133); settings: small-molecule microarray binding, FGF2, fluorescence 635/667; higher = more signal
Fibroblast growth factor 2 (Homo sapiens), sequence (P09038 whole entry, looked up): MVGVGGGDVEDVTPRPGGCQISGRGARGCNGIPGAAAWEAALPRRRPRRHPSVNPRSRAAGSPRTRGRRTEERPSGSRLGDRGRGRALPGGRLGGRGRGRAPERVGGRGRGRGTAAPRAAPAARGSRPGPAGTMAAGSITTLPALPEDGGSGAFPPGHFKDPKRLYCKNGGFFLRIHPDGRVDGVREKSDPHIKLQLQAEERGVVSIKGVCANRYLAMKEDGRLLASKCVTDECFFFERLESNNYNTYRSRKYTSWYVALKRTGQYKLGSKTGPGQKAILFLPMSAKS

[15] = mitochondrial membrane potential change in A549 cells, profiling panel, cell-based, JC-1 fluorescence, basal, 24 h, 100 nL (AID 1138); settings: higher = more signal;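 further: A549 lung adenocarcinoma cells under basal conditions with no added stimulus; test concentration not given here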
Lefty1 = Lefty1 binders on small-molecule microarrays, primary screen, biochemical, small-molecule microarray, 635/667 nm fluorescence (AID 1139); settings: small-molecule microarray binding, fluorescence 635/667; higher = more signal
[16] = tested on: wheat germ agglutinin (Triticum aestivum), Alexa647-labelled; assay: wheat germ agglutinin binders on compound microarrays, profiling panel, artefact control for SMM control-protein annotation, biochemical, small-molecule microarray, 635/667 nm fluorescence (AID 1140); settings: WGA-A647 binding, 635 nm fluorescence, higher = more signal;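 further: score merges 667 nm feature emission with signal to noise over triplicate slides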
[17] = molecular target: Luciferin 4-monooxygenase (Photinus pyralis) (UniProt P08659); assay: firefly luciferase enzyme inhibitors, primary screen, biochemical, luminescence, purified enzyme, 2006 set (AID 1141); settings: SteadyGlo luminescence, 30 min, higher = more signal, called active from +8 up or from −8 down;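 further: cell-free assay with purified firefly luciferase at 100 ng per well in PBS; test concentration not given here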
Luciferin 4-monooxygenase (Photinus pyralis), sequence (P08659 whole entry, looked up): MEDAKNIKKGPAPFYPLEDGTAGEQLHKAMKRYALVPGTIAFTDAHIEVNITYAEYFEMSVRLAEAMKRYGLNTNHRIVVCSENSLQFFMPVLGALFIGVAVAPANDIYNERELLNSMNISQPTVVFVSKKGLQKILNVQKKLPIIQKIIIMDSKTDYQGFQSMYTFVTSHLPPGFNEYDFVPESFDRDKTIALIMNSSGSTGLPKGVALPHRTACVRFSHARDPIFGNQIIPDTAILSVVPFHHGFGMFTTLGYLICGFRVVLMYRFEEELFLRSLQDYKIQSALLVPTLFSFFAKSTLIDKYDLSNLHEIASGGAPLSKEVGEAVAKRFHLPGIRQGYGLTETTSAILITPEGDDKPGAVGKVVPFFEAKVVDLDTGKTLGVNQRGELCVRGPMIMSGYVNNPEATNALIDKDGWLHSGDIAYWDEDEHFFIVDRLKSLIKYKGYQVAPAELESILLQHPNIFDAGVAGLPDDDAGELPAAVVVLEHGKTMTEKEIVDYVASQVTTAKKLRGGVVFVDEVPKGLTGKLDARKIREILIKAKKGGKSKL

SMILES	composite z-score (Albumin (Bos taurus))	composite Z-score [1]	composite z-score [2]	composite z-score [3]	composite z-score [4]	composite z-score [5]	composite z-score [6]	composite z-score (Sam68 (KHDRBS1))	composite z-score [7]	composite z-score [8]	composite z-score [9]	composite z-score [10]	composite z-score [11]	composite z-score [12]	composite z-score [13]	composite z-score [14]	z-score [15]	composite z-score (Lefty1)	composite z-score [16]	z-score [17]
COc1cc(NN2C(C(O)c3ccco3)C=CC3C(=O)N(c4ccccc4)C(=O)C32)cc(OC)c1OC (stereo not given)	0.877	0.32 (inactive)	-0.0328	-0.139	0.574	1.13	0.166	0.203	-0.776	0.498	0.284	1.06	0.21	-0.0129	0.363	-0.132	-0.16	0.199	0.0464	-2.51 (inactive)
C=CCOC(=O)[C@H]1[C@@H]2C(=O)O[C@@H](c3ccccc3)[C@@H](c3ccccc3)N2[C@@H](c2ccc(OCCOC(=O)[C@@H]3C[C@@H]4C(=O)N[C@@H](CCCCNC(C)=O)C(=O)N4[C@@H]3c3ccc(O)cc3)cc2)[C@]12C(=O)Nc1ccccc12	-0.729	0.282 (inactive)	0.173	-0.0291	0.638	1.94	0.21	1.3	1	1.2	3.17	1.22	1.14	0.76	1.25	1.49	-1.55	1.23	0.8	-0.907 (inactive)
O=C1C[C@@](C(=O)NC2CC2)(c2ccc([N+](=O)[O-])cc2)[C@@H](c2ccc(CO)cc2I)N1C1CCCCC1	0.554	0.142 (inactive)	0.0596	-0.14	0.452	1.77	-0.0328	1.29	0.397	1.04	0.342	1.24	-0.109	0.895	1.24	1.27	1.75	1.14	0.587	-0.234 (inactive)
O=C1NC(=O)C2C1C=CC(C(O)c1cccs1)N2Nc1ccc(Cl)cc1Cl (stereo not given)	0.165	-0.196 (inactive)	0.267	0.181	0.723	1.03	0.293	-0.374	-0.352	-0.376	0.541	-0.443	-0.0686	-0.868	-0.222	-0.534	-0.384	-0.245	0.22	-1.64 (inactive)
COCCOC(=O)N1C(=O)[C@@]2(c3cc(C#CC4(O)CCCCCC4)ccc31)[C@H](c1ccccc1OCCO)N1[C@H](c3ccccc3)[C@H](c3ccccc3)OC(=O)[C@H]1[C@@H]2C(=O)N1CCN(c2ncccn2)CC1	0.781	-0.291 (inactive)	-0.0313	-0.0432	0.596	1.12	0.384	1.29	0.336	1.09	0.701	1.05	0.782	0.662	1.19	0.846	-1.13	0.702	0.764	-1.04 (inactive)
CC(C)C(=C=CC[C@@H](O)c1ccc(OCCO)cc1)C[C@@H](O)COCc1ccccc1	0.531	-0.114 (inactive)	0.0744	-0.105	0.624	0.924	0.664	1.19	0.325	-0.625	-0.547	0.948	0.0144	0.602	1.36	1.46	0.922	1.58	0.225	-1.3 (inactive)
CCc1cccc(NC(=O)O[C@H]2[C@H](OC(=O)Nc3ccccc3-c3ccccc3)[C@@H](OC(=O)Nc3ccccc3-c3ccccc3)[C@@H](OC)O[C@@H]2CO)c1	0.81	0.237 (inactive)	0.13	-0.0238	0.704	2.8	0.219	1.3	-0.229	1.07	2.04	1.31	0.69	1.02	1.02	0.179	-1.12	0.345	1.08	0.532 (inactive)
COc1cc2c(cc1OC)CN(C(=O)[C@@H]1[C@H]3C(=O)O[C@H](c4ccccc4)[C@H](c4ccccc4)N3[C@H](c3ccc(O)cc3)[C@@]13C(=O)Nc1ccccc13)CC2	0.551	0.799 (inactive)	-0.0647	-0.117	0.622	1.74	0.169	0.751	0.257	1.13	0.948	1.21	0.684	0.962	0.421	0.246	-0.379	0.259	0.965	0.81 (inactive)
CO[C@H]1O[C@H](CO)[C@@H](OC(=O)Nc2ccc(Oc3ccccc3)cc2)[C@H](OC(=O)Nc2ccc3c(c2)OCO3)[C@H]1OC(=O)Nc1ccc2c(c1)OCO2	0.703	0.705 (inactive)	0.264	0.0976	0.471	2.19	0.763	1.3	0.317	1.12	1.83	1.2	1.29	0.933	1.34	0.957	-0.249	1.05	1.18	-6.84 (inactive)
C=CC[C@]1(C(=O)NCc2ccccc2)N=C(c2ccc(OCCCO)cc2)O[C@H]1c1ccccc1N=[N+]=[N-]	0.897	1.39 (inactive)	0.174	0.12	0.625	2.68	0.727	1.34	-0.567	1.09	2.39	1.22	0.618	0.971	1.23	-0.26	0.34	0.194	1.23	-8.88 (active)
NC(=O)NCC#Cc1ccc2c(c1)[C@]1(C(=O)N2)[C@H](c2ccc(O)cc2)N2[C@H](c3ccccc3)[C@H](c3ccccc3)OC(=O)[C@H]2[C@@H]1C(=O)O	0.43	0.619 (inactive)	-0.725	-0.281	0.241	0.547	-0.0085	-0.0756	-1.43	0.411	0.948	-0.404	-0.415	-0.159	-0.386	-0.912	-0.61	-0.283	-0.142	0.323 (inactive)
